# Unmarked numbers belong to inactive results. The rule behind the calls is not given here.
# Biological target: Pantothenate synthetase (Mycobacterium tuberculosis (strain ATCC 25618 / H37Rv)) (UniProt P9WIL5)
# Experiment: Coupled enzyme confirmation of inhibitors against recombinant Mtb PanC (AID 375);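 note: 0% = full reaction with vehicle and 100% = no enzyme background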
# Details: coupled enzyme assay; at 10 µM, active compounds read high
# Chain of Pantothenate synthetase (Mycobacterium tuberculosis (strain ATCC 25618 / H37Rv)) (P9WIL5 whole entry, looked up): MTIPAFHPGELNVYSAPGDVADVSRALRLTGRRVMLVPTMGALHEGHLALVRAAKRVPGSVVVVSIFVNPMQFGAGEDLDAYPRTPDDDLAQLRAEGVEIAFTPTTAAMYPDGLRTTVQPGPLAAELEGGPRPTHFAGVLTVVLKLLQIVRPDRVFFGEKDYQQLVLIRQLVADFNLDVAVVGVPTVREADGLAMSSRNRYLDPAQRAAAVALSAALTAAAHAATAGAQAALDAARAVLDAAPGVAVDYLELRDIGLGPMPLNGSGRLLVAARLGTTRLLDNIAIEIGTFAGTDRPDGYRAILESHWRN
row,Compound,inhibition
1,CC1CCCCN1C(=O)Cn1nnc(-c2cccnc2)n1 (stereo not given),0%
2,c1cncc(-c2nnc3n2N=C(c2cccs2)CS3)c1,6%
3,CCOc1ccc(S(=O)(=O)Nc2ccccc2C(=O)Nc2ccccc2N2CCOCC2)cc1,1%
4,CCCC(=O)C1=C(N(C)c2ccccc2)CC(C)(C)C(C(=O)OC)C1=O (stereo not given),1%
5,CCOC(=O)CSc1cn2c(n1)CCC2,3%
6,CCCCCC1CC(CC(=O)O)C(=O)O1 (stereo not given),6%
7,O=C(Nc1ccc2c(c1)OCO2)OCc1ccccc1,0%
8,Cc1sc2ncn3ncnc3c2c1C,0%
9,Cc1ccnc(NC(=O)Nc2ccc(F)cc2)c1,0%
10,CCc1ccc(CCC(=O)Nc2ccc(C)c(C)c2)o1,4%
11,Cc1cc(NC(=O)CCC(=O)N(c2cccnc2)C(C(=O)NC2CCCC2)c2ccccc2F)no1 (stereo not given),0%
12,C=CCOc1ccc(C2C(C(=O)c3ccco3)=C(O)C(=O)N2Cc2cccnc2)cc1 (stereo not given),0%
13,CSCC[C@@H](Nc1nc(-c2ccccc2)nc2c1oc1ccccc12)C(=O)O,4%
14,CCOc1ccccc1C(=O)NC(C)c1ccc2c(c1)OCO2 (stereo not given),0%
15,O=S(=O)(NC1CCCC1)c1ccc(S(=O)(=O)N2CCc3ccccc32)cc1,0%
16,CC(=O)Nc1ccc(S(=O)(=O)N(C2=NCC(C)S2)c2ccccc2)cc1 (stereo not given),0%
17,COc1cccc(-c2cc(C(=O)N3CCCCCC3)no2)c1,1%
18,O=C(NCC(F)(F)F)Nc1cccnc1,7%
19,CCOC(=O)CSC1=C(C#N)C(=O)NC(c2ccc(OC)c(OC)c2)S1 (stereo not given),16%
20,CC(=O)Nc1ccc(NC2=CC(=O)CC(C)(C)C2)cc1,4%

row,Compound,inhibition
1,COc1cccc(N2CCN(CC(=O)NCc3cccs3)CC2)c1,3%
2,CCN(CC)S(=O)(=O)c1ccc(N2CCCC2)c(C(=O)OCC(=O)/C(C#N)=C(\C)N)c1,6%
3,Cc1ccc(S(=O)(=O)N2CCN(C(=O)CSC3CCCC3)CC2)c(C)c1,0%
4,CC(C(=O)Nc1ccccc1-c1ccccc1)N1CCOCC1 (stereo not given),1%
5,COc1ccc(N2CCN(C(=O)C(C)(C)Oc3ccc(Cl)cc3)CC2)cc1,0%
6,CC(=O)c1ccc(OC(=O)c2cccs2)cc1,0%
7,CN(C)S(=O)(=O)c1ccc2c(c1)c(=O)c(C(=O)NCCCN1CCCCCC1)cn2C,0%
8,CCOC(=O)CC(=O)Nc1c(C)cc(C)cc1C,4%
9,Cc1ccc(-n2c(=O)c3sccc3n(CC(=O)NCc3ccco3)c2=O)cc1,0%
10,CCOC(=O)c1cccc(NC(=O)CSc2nnc(-c3cccnc3)n2CC)c1,0%
11,CCc1nnc2n1N=C(c1ccc(-c3ccc(Cl)cc3Cl)o1)CS2,3%
12,CCSc1nnc(-c2ccc(OC)cc2)o1,0%
13,COc1ccc(-c2ccc(-c3nnc(-c4ccncc4)o3)cc2)cc1,4%
14,COc1ccc(C(c2nnnn2C2CCCC2)N2CCC(C)CC2)c(OC)c1 (stereo not given),3%
15,CCOC(=O)C1C2C=CC3(CN(Cc4ccco4)C(=O)C13)O2 (stereo not given),0%
16,Cc1cc(C)c(C)c(OCC(=O)NCC2CCCO2)c1 (stereo not given),0%
17,O=C(CSc1nnc(Cn2c(=O)sc3ccccc32)n1-c1ccccc1)NCC1CCCO1 (stereo not given),0%
18,O=S(=O)(c1cc(Cl)ccc1Br)N1CCOCC1,0%
19,CC1Cc2ccccc2N1C(=O)COC(=O)Cn1nnc(-c2ccccc2)n1 (stereo not given),13%
20,Cc1cccc(C2CC(c3ccc(Cl)cc3)Nc3nc(N)nn32)c1 (stereo not given),0%
